# Assay results taken from the supplement of paper PMC6555819.
# Legend:
# Assay in all cases: PBM binding z-score (relative to random genomic background probes); higher = stronger binding; sequences stand for … in GC…GCGATTGACAGCGTAGAATGAAGG
# [1] = system: PPARg:RXRa DBDmut IVT, anti-RXR (DBD mutation: RXRa K156A/R161A, NR concentration 270 nM, RXRa partner concentration 90 nM)
# Outline: (§1)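 Each nuclear receptor dimer, without ligand, was incubated for 1 h on custom Agilent 4×180K protein-binding microarrays. Binding was detected with antibodies against each partner (one per run), and scanned fluorescence was regression-normalized. The binding z-scores are referenced to random human genomic background probes.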
# [2] = system: PPARg:RXRa IVT, anti-PPARg (NR concentration 270 nM, RXRa partner concentration 90 nM)
# Outline: as §1
# [3] = system: PPARg DBDmut:RXRa IVT, anti-PPARg (DBD mutation: PPARg1 K132A/R137A, NR concentration 270 nM, RXRa partner concentration 90 nM)
# Outline: as §1
# [4] = system: PPARg DBDmut IVT, anti-PPARg (DBD mutation: PPARg1 K132A/R137A, NR concentration 270 nM)
# Outline: as §1
# [5] = system: PPARg homodimer (NR concentration 180 nM)
# Outline: as §1
# [6] = system: PXR:RXRa (NR concentration 270 nM, RXRa partner concentration 90 nM)
# Outline: as §1
# [7] = system: PXR homodimer (NR concentration 270 nM)
# Outline: as §1
# [8] = system: RARa:RXR (NR concentration 270 nM, RXRa partner concentration 90 nM)
# Outline: as §1
# [9] = system: RARa homodimer (NR concentration 270 nM)
# Outline: as §1
# [10] = system: RARb:RXRa (NR concentration 270 nM, RXRa partner concentration 90 nM)
# Outline: as §1
sequence,measurement,setting,value
AATACAGGTTCACTAGGCCAGAGTAGGTACGAAT,PBM binding z-score,[1],1.36
same,PBM binding z-score,[2],2.73
same,PBM binding z-score,[3],1.46
same,PBM binding z-score,[4],0.869
same,PBM binding z-score,[5],0.811
same,PBM binding z-score,[6],1.47
same,PBM binding z-score,[7],0.559
same,PBM binding z-score,[8],1.64
same,PBM binding z-score,[9],0.374
same,PBM binding z-score,[10],1.78
AGAATGAGGTTACCAAGGATCAGGGAAACGCTTG,PBM binding z-score,[1],3.39
same,PBM binding z-score,[2],3.37
same,PBM binding z-score,[3],1.28
same,PBM binding z-score,[4],0.207
same,PBM binding z-score,[5],0.544
same,PBM binding z-score,[6],1.28
same,PBM binding z-score,[7],0.0221
same,PBM binding z-score,[8],2.01
same,PBM binding z-score,[9],-0.233
same,PBM binding z-score,[10],2.04
TCATATAGGTAAAGGTGAGAGTCGAACGATATGA,PBM binding z-score,[1],4.15
same,PBM binding z-score,[2],4
same,PBM binding z-score,[3],1.24
same,PBM binding z-score,[4],1.62
same,PBM binding z-score,[5],0.906
same,PBM binding z-score,[6],0.649
same,PBM binding z-score,[7],0.0264
same,PBM binding z-score,[8],1.29
same,PBM binding z-score,[9],0.387
same,PBM binding z-score,[10],1.69
TAGCCGAGGTCATGGGCCAGTATACCACGCGAAC,PBM binding z-score,[1],1.94
same,PBM binding z-score,[2],4.59
same,PBM binding z-score,[3],1.31
same,PBM binding z-score,[4],0.953
same,PBM binding z-score,[5],2.7
same,PBM binding z-score,[6],5.24
same,PBM binding z-score,[7],0.728
same,PBM binding z-score,[8],5.62
same,PBM binding z-score,[9],0.741
same,PBM binding z-score,[10],5.01
TATACAGGGTCAAAGGCCAGAGTTCGAATGTCGA,PBM binding z-score,[1],2.55
same,PBM binding z-score,[2],4.54
same,PBM binding z-score,[3],1.63
same,PBM binding z-score,[4],2
same,PBM binding z-score,[5],3.99
same,PBM binding z-score,[6],5.44
same,PBM binding z-score,[7],2.54
same,PBM binding z-score,[8],6.63
same,PBM binding z-score,[9],1.14
same,PBM binding z-score,[10],4.53
ACTCGGAGGACAAAGGTCAGAGCTACGCCAGTGA,PBM binding z-score,[1],0.692
same,PBM binding z-score,[2],3.72
same,PBM binding z-score,[3],0.709
same,PBM binding z-score,[4],0.127
same,PBM binding z-score,[5],3.04
same,PBM binding z-score,[6],3.91
same,PBM binding z-score,[7],0.0188
same,PBM binding z-score,[8],5.19
same,PBM binding z-score,[9],2.21
same,PBM binding z-score,[10],4.44
ATCTCTAGGTAACCAAGTCCAGTGAATGCCGAAC,PBM binding z-score,[1],3.27
same,PBM binding z-score,[2],2.54
same,PBM binding z-score,[3],0.49
same,PBM binding z-score,[4],1.58
same,PBM binding z-score,[5],0.614
same,PBM binding z-score,[6],0.0528
same,PBM binding z-score,[7],0.209
same,PBM binding z-score,[8],0.268
same,PBM binding z-score,[9],0.592
same,PBM binding z-score,[10],0.379
ATCTCTAGATAACAAGTTCAGTGAAAGAGAGGAC,PBM binding z-score,[1],-0.504
same,PBM binding z-score,[2],0.236
same,PBM binding z-score,[3],0.623
same,PBM binding z-score,[4],0.272
same,PBM binding z-score,[5],0.186
same,PBM binding z-score,[6],1.26
same,PBM binding z-score,[7],1.72
same,PBM binding z-score,[8],0.0962
same,PBM binding z-score,[9],0.589
same,PBM binding z-score,[10],1
GCTTGTGGATCAAGGTTAAGAAAGACTAAGCTAA,PBM binding z-score,[1],0.991
same,PBM binding z-score,[2],1.19
same,PBM binding z-score,[3],-0.0361
same,PBM binding z-score,[4],0.0112
same,PBM binding z-score,[5],0.339
same,PBM binding z-score,[6],0.429
same,PBM binding z-score,[7],-0.166
same,PBM binding z-score,[8],0.735
same,PBM binding z-score,[9],-0.249
same,PBM binding z-score,[10],0.702
CGTCCAAGGTCAAAGGAGGTCAGTGAAGACAGAT,PBM binding z-score,[1],3.19
same,PBM binding z-score,[2],4.71
same,PBM binding z-score,[3],0.585
same,PBM binding z-score,[4],-0.349
same,PBM binding z-score,[5],3.39
same,PBM binding z-score,[6],6.84
same,PBM binding z-score,[7],3.62
same,PBM binding z-score,[8],5.79
same,PBM binding z-score,[9],0.875
same,PBM binding z-score,[10],5.6
TGAATGAGATTAAAGATCAGGGAACGTGGCGTCG,PBM binding z-score,[1],-0.695
same,PBM binding z-score,[2],-0.415
same,PBM binding z-score,[3],-1.12
same,PBM binding z-score,[4],-0.126
same,PBM binding z-score,[5],-0.076
same,PBM binding z-score,[6],-0.42
same,PBM binding z-score,[7],-0.498
same,PBM binding z-score,[8],-0.467
same,PBM binding z-score,[9],0.0825
same,PBM binding z-score,[10],-0.19
ACTAGCACGCCAAGTTTGGGTCACTCAAACAAAG,PBM binding z-score,[1],-0.764
same,PBM binding z-score,[2],0.325
same,PBM binding z-score,[3],-0.643
same,PBM binding z-score,[4],-0.578
same,PBM binding z-score,[5],0.00723
same,PBM binding z-score,[6],0.524
same,PBM binding z-score,[7],-0.537
same,PBM binding z-score,[8],0.981
same,PBM binding z-score,[9],-0.534
same,PBM binding z-score,[10],1
TCTGCTAGGTCTGTTGGTCAGCTAACGAGCTGCC,PBM binding z-score,[1],0.324
same,PBM binding z-score,[2],0.208
same,PBM binding z-score,[3],0.17
same,PBM binding z-score,[4],0.0841
same,PBM binding z-score,[5],-1.76
same,PBM binding z-score,[6],-0.467
same,PBM binding z-score,[7],-0.379
same,PBM binding z-score,[8],-0.461
same,PBM binding z-score,[9],-1.79
same,PBM binding z-score,[10],0.107
TCTATTAGTTGAAGGGCAACAGACGAGTCCGTTT,PBM binding z-score,[1],2.12
same,PBM binding z-score,[2],0.473
same,PBM binding z-score,[3],0.759
same,PBM binding z-score,[4],0.516
same,PBM binding z-score,[5],1.01
same,PBM binding z-score,[6],0.991
same,PBM binding z-score,[7],0.988
same,PBM binding z-score,[8],0.764
same,PBM binding z-score,[9],1.52
same,PBM binding z-score,[10],1.55
AGAATGAGATTATACGTAGATCAGGGAAGAAAGT,PBM binding z-score,[1],-0.76
same,PBM binding z-score,[2],-0.334
same,PBM binding z-score,[3],0.931
same,PBM binding z-score,[4],0.37
same,PBM binding z-score,[5],-0.24
same,PBM binding z-score,[6],-0.502
same,PBM binding z-score,[7],0.417
same,PBM binding z-score,[8],-0.447
same,PBM binding z-score,[9],0.366
same,PBM binding z-score,[10],-0.409
GATACAGGGTCAGCTAGAGGCGAGAGTATGGAAA,PBM binding z-score,[1],1.45
same,PBM binding z-score,[2],2.17
same,PBM binding z-score,[3],-0.6
same,PBM binding z-score,[4],-0.459
same,PBM binding z-score,[5],1.77
same,PBM binding z-score,[6],2.25
same,PBM binding z-score,[7],-0.498
same,PBM binding z-score,[8],3.52
same,PBM binding z-score,[9],0.0279
same,PBM binding z-score,[10],4.1
CGTCAAAGTTCAACTAAAGTAACGTAAAGCACGC,PBM binding z-score,[1],0.164
same,PBM binding z-score,[2],2
same,PBM binding z-score,[3],1.4
same,PBM binding z-score,[4],1.46
same,PBM binding z-score,[5],3.19
same,PBM binding z-score,[6],4.82
same,PBM binding z-score,[7],3.3
same,PBM binding z-score,[8],4.03
same,PBM binding z-score,[9],2.17
same,PBM binding z-score,[10],5.28
ACAGACAGGTGAGTGAAGGTAACACAGCTGGACG,PBM binding z-score,[1],0.662
same,PBM binding z-score,[2],0.632
same,PBM binding z-score,[3],0.226
same,PBM binding z-score,[4],-0.221
same,PBM binding z-score,[5],0.391
same,PBM binding z-score,[6],-0.00194
same,PBM binding z-score,[7],0.205
same,PBM binding z-score,[8],0.574
same,PBM binding z-score,[9],0.248
same,PBM binding z-score,[10],0.597
TCATATAGGTAAACATGTGAAAGTCCGTAAGTTA,PBM binding z-score,[1],4.4
same,PBM binding z-score,[2],3.17
same,PBM binding z-score,[3],1.32
same,PBM binding z-score,[4],1.79
same,PBM binding z-score,[5],0.718
same,PBM binding z-score,[6],0.808
same,PBM binding z-score,[7],0.34
same,PBM binding z-score,[8],0.815
same,PBM binding z-score,[9],1.18
same,PBM binding z-score,[10],0.412
CAAACTAGGTCACCGGAAGGTCAAAGGCCGCATG,PBM binding z-score,[1],8.46
same,PBM binding z-score,[2],8.84
same,PBM binding z-score,[3],4.26
same,PBM binding z-score,[4],3.71
same,PBM binding z-score,[5],5.53
same,PBM binding z-score,[6],5.83
same,PBM binding z-score,[7],1.1
same,PBM binding z-score,[8],7.5
same,PBM binding z-score,[9],1.75
same,PBM binding z-score,[10],5.35
ATATGTAGGTTACATCCGGGTCATTAAGGCTATG,PBM binding z-score,[1],7.73
same,PBM binding z-score,[2],7.28
same,PBM binding z-score,[3],1.96
same,PBM binding z-score,[4],2.14
same,PBM binding z-score,[5],1.78
same,PBM binding z-score,[6],3.52
same,PBM binding z-score,[7],4.13
same,PBM binding z-score,[8],3.18
same,PBM binding z-score,[9],0.456
same,PBM binding z-score,[10],2.36
GCTTGTAGATCAAGGTTTAGAAAGACTAAGCTAA,PBM binding z-score,[1],1.06
same,PBM binding z-score,[2],0.361
same,PBM binding z-score,[3],-0.41
same,PBM binding z-score,[4],0.0012
same,PBM binding z-score,[5],-0.0341
same,PBM binding z-score,[6],-0.479
same,PBM binding z-score,[7],-0.437
same,PBM binding z-score,[8],-0.166
same,PBM binding z-score,[9],0.111
same,PBM binding z-score,[10],-0.486
ATCTCTAGGTAAAAGTTCAGTAAATCCCGAGGAT,PBM binding z-score,[1],1.87
same,PBM binding z-score,[2],3.76
same,PBM binding z-score,[3],1.75
same,PBM binding z-score,[4],1.54
same,PBM binding z-score,[5],1.88
same,PBM binding z-score,[6],1.8
same,PBM binding z-score,[7],1.71
same,PBM binding z-score,[8],1.47
same,PBM binding z-score,[9],1.92
same,PBM binding z-score,[10],2.41
CCAACTAGGTCAAGAGGTCAAAGTCCGCTTCCCG,PBM binding z-score,[1],8.09
same,PBM binding z-score,[2],8.02
same,PBM binding z-score,[3],4.07
same,PBM binding z-score,[4],5.47
same,PBM binding z-score,[5],8.09
same,PBM binding z-score,[6],6.37
same,PBM binding z-score,[7],2.79
same,PBM binding z-score,[8],8.12
same,PBM binding z-score,[9],3.13
same,PBM binding z-score,[10],5.34
